L3MBTL1 block: qHTS Assay for the Inhibitors of L3MBTL1. AlphaScreen L3MBTL1–H3K9me1 peptide binding. Lethal(3)malignant brain tumor-like protein 1 (Homo sapiens), Q9Y468. hit rate 0.66% among 230,000. AID 485360, 2010. Potency, µM (top dose mostly 57.1 µM), usual class: inhibitors; note: nearly all actives have a fitted effect of over 60% in size
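Read-out is AlphaScreen signal from streptavidin donor and nickel chelate acceptor beads (10 ug/mL final each) bridging L3MBTL1 (50 nM) and biotinylated K9-monomethylated H3(1-15) peptide (75 nM), after 30 min compound exposure at room temperature.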
JMJD2A Tudor inh: qHTS Assay for Inhibitors of JMJD2A-Tudor Domain; Lysine-specific demethylase 4A (Homo sapiens), O75164; AlphaScreen JMJD2A-Tudor / H3K4me3 peptide binding; Potency, µM (doses to about 114 µM), usual class: inhibitors; hit rate 4.4% among 390,000; note: nearly all actives have a fitted effect of over 50% in size
BAZ2B inh: qHTS Assay for Inhibitors of BAZ2B | Bromodomain adjacent to zinc finger domain protein 2B (Homo sapiens), Q9UIF8 | AlphaScreen BAZ2B-H3K14Ac peptide displacement | Potency, µM (titrated, usually from 114 µM), usual class: inhibitors | hit rate 4.4% among 360,000 | AID 504333, 2011; note: nearly all actives have a fitted effect of over 60% in size
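Multi-concentration screen (max 110 uM) measuring displacement of acetylated histone H3 peptide from BAZ2B by AlphaScreen, using 50 nM protein, 50 nM peptide and 10 ug/mL streptavidin donor plus Ni-chelate acceptor beads.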
HP1b chromo inh: HTS for Inhibitors of HP1-beta Chromodomain Interactions with Methylated Histone Tails. AlphaScreen HP1-beta / biotin-H3K9me3 peptide binding. hit rate 0.56% among 390,000. Chromobox protein homolog 1 (Homo sapiens), P83916. Potency, µM (top dose mostly 114 µM), actives largely listed as inhibitors. AID 540317, 2011; note: nearly all actives have a fitted effect of over 70% in size
Target sequence (P83916 whole entry, looked up): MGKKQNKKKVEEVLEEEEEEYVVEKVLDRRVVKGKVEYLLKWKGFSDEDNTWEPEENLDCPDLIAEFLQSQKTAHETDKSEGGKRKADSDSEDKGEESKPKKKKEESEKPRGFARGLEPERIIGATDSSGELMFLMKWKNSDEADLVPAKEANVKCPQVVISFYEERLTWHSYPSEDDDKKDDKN
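HP1-beta protein (50 nM final) preincubated 30 min at room temperature with biotinylated H3(1-18)K9me3 peptide (50 nM) in PBS pH 7.4, 0.01% Tween-20, then compound added for 30 min. AlphaScreen streptavidin donor/nickel chelate acceptor beads (10 ug/mL final), 30 min dark, luminescence read.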
GLS inhibitor: qHTS for Inhibitors of Glutaminase (GLS). hit rate 0.21% among 410,000. Glutaminase kidney isoform, mitochondrial (Homo sapiens), O94925. AID 624170, 2012. Potency, µM (highest dose often 45.5 µM), usual class: inhibitors. GLS enzymatic activity, qHTS titration
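Read-out is an Amplex red fluorescence increase coupled through glutamate oxidase and HRP, measured before and after 30 min room-temperature incubation. hKGA is in 45 mM KH2PO4 (pH 8.2) with 0.02% Tween-20; glutamine added as 1mM solution.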
G9a block: qHTS Assay for Inhibitors of Histone Lysine Methyltransferase G9a. Histone-lysine N-methyltransferase EHMT2 (Homo sapiens), Q96KQ7. G9a H3K9 monomethylation, AlphaScreen, 2 h. Potency, µM (highest dose often 102 µM), actives largely listed as inhibitors. hit rate 8.8% among 350,000. AID 504332, 2011; note: nearly all actives have a fitted effect of over 75% in size
Target sequence (Q96KQ7 913-1193 limits assumed): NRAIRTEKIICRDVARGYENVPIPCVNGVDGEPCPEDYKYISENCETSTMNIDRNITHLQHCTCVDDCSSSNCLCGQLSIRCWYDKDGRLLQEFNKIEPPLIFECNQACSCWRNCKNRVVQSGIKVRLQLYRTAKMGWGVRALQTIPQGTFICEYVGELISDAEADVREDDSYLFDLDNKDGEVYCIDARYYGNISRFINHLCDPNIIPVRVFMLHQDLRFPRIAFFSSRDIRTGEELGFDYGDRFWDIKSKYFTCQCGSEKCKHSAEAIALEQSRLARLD
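G9a (20 nM) was preincubated 15 min with compound, then reacted 2 h at room temperature with 500 nM biotin-H3K9 peptide and 20 µM SAM. Monomethyl-H3K9 detected by AlphaScreen using anti-H3K9me1 antibody.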
A number is an active result; – = inactive; ? = inconclusive; · = no result given; [ ] = remark or other dose. Only some compounds are listed: those with a hit (about 10% of all), similar ones and a draw of the others. Calls come from the whole dose curve; as a rule, active = well fitted curve in the direction sought with a large enough effect; inconclusive = small, poorly fitted or top-dose-only effect, or another doubt; inactive = no such curve, though single readings can be large; an effect the other way counts as inactive or inconclusive.

SMILES	L3MBTL1 block	JMJD2A Tudor inh	BAZ2B inh	HP1b chromo inh	GLS inhibitor	G9a block
COc1cccc(C(=O)NNC(=S)NC2CCCCC2)c1	–	–	–	–	–	–
COC(=O)Cn1c2ccc(F)cc2c2nc(C)sc21	–	–	–	–	–	44.7µM
CCCCN(CC)CCCNC(=S)Nc1ccc2nc(N3CCN(CC)CC3)cc(C)c2c1	·	–	–	–	?	50µM
COc1ccc(Nc2oc(/C=C/c3cc(OC)c(OC)c(OC)c3)nc2C#N)cc1	·	–	–	–	–	–
COC(=O)CCN(C)CCC(=O)OC	–	50µM	–	–	–	–[2.33 µM]
CC1(C(=O)NNC(=O)c2cccc([N+](=O)[O-])c2)CC1(Br)Br (stereo not given)	·	–	–	–	–	20µM
NC(=O)c1ccc(SCC(=O)OCC(=O)N2CCCCC2)c([N+](=O)[O-])c1	–	–	–	–	–	50.1µM
Cc1cn(C)c(CC(=O)NCc2cccc(Cl)c2)c1C(=O)O	·	–	–	–	–	–
COc1ccc(OCCCCn2c(-c3ccc(Cl)cc3)nc3ccccc3c2=O)cc1	·	–	–	–	–	–
Cc1[nH]c(=S)n(CC2CCCO2)c1C (stereo not given)	–	28µM	–	–	–	?
O=C(CSc1nnc(SCc2cccc3ccccc23)s1)Nc1ccc(C(=O)O)cc1	–	13µM	?	?	?	?
COC(=O)c1ccccc1NC(=O)Cn1c(=O)n(CCCC(=O)NCCc2ccc(OC)c(OC)c2)c(=O)c2ccccc21	·	–	–	–	–	–
Cc1ccc(OCC(=O)N(Cc2ccc(N(C)C)cc2)C2CCS(=O)(=O)C2)cc1C (stereo not given)	–	?	45µM	?	–	·
CCOc1ccc(NC(=O)COC(=O)c2cc(=O)c3ccccc3o2)cc1	–	–	–	–	–	20µM
CCOCCCNC(=O)c1cc2c(=O)n(C)c3ccccc3c2n1C	·	–	–	–	–	10µM
Cn1c(Cc2ccccc2)nnc1SCC(=O)c1cccs1	·	–	–	–	–	50µM
CN1CCN(c2ncc3nc(-c4cccc(C#N)c4)c(=O)n(CCC#N)c3n2)CC1	·	·	·	·	·	–[0.501 µM]
CCc1cc2c(=O)c(-c3nc4ccccc4n3C)coc2c(CN2CCCCC2C)c1O (stereo not given)	·	–	45µM	–	–	–
COc1ccccc1-c1nnc2sc(-c3cnccn3)nn12	·	50.1µM	–	–	?	?
CC(=O)/C(N=Nc1cc2c(cc1[N+](=O)[O-])OCCO2)=C(\C)O	–	17.8µM	–	–	–	–
COc1cccc(C2C=C(Nc3ccccc3)C(=O)N2c2ccccc2)c1 (stereo not given)	–	–	–	–	–	45µM
COc1ccc(-c2ccc(-c3noc(-c4cc(OC)cc(OC)c4)n3)c(OC)n2)cc1	·	–	–	–	–	–
O=C(COC(=O)c1ccc2ncsc2c1)NC(=O)c1ccccc1	–	25µM	79µM	–	–	?
OC(CNCCc1ccc(C(F)(F)F)cc1)COC(c1ccccc1)c1ccccc1 (stereo not given)	·	13µM	25µM	?	–	?
CCOc1ccc(NC(=O)c2cc3c(=O)n4cccc(C)c4nc3s2)cc1	·	–	–	–	–	–
SMILES	L3MBTL1 block	JMJD2A Tudor inh	BAZ2B inh	HP1b chromo inh	GLS inhibitor	G9a block
Cc1cccc(CNC(=O)CCCN2C(=O)c3cccnc3Oc3ccccc32)c1	·	–	–	–	–	–
O=C(c1ccc2c(c1)OCO2)[C@@H]1[C@@H]2C(=O)N(C3CCCCC3)C(=O)[C@@H]2C2c3ccccc3C=CN21 (stereo not given in full)	–	–	–	–	–	31.6µM
Cc1ccc(C(c2nnnn2C2CCCCC2)N(C)C2CCCCC2)cc1 (stereo not given)	·	–	–	–	–	1.78µM
COc1ccc(C(=O)NCC(=O)OCC(=O)c2ccc3ccccc3c2)cc1	·	–	·	–	·	·
COc1ccc(CN2CCN(S(=O)(=O)c3ccc(F)cc3)CC2)cc1OC	–	3.2µM	32µM	?	–	10µM
N/C(=N\OS(=O)(=O)c1ccc2ccccc2c1)c1ccncc1	–	–	–	?	–	20µM
COc1ccc2c(c1)c(=O)oc1c(C)c(OCc3ccc(C(=O)O)cc3)ccc12	·	50µM	50µM	–	?	?
Cn1c(=O)[nH]c(=O)c2c1[nH]c(=S)n2Cc1ccc(Cl)cc1	·	3.16µM	22.4µM	14.1µM	?	0.891µM
COc1cccc(OC)c1OCCN1CCCC1	–	–	–	–	–	·
COc1cc(OC)c(N(C)C(=O)c2c(C)oc3ncn(CC(C)C)c(=O)c23)cc1Cl	·	–	–	–	–	–
CCOC(=O)c1c(NC(=O)CSc2cn(CCNC(=O)c3ccc(OC)c(OC)c3)c3ccccc23)sc2c1CCC2	·	–	–	–	–	–
O=C(CN1C(=O)CCSc2ccccc21)Nc1ccc(C(F)(F)F)cc1	·	–	–	–	–	–
O=C(O)CCS(=O)(=O)c1cccc2cccnc12	–	–	–	–	–	?
COc1ccc(-c2nc(CS(=O)CC(=O)NCc3ccccc3OC)c(C)o2)cc1 (stereo not given)	·	–	–	–	–	?
Cc1ccc2c(C)ccc(O)c2n1	·	–	?	–	–	3.5µM
O=C(O)c1ccccc1Nc1ccc([N+](=O)[O-])c2nonc12	·	–	39.8µM	?	–	44.7µM
CC(NC(=O)C(=O)Nc1c2c(nn1-c1ccc(F)cc1)CSC2)c1ccccc1 (stereo not given)	·	–	–	–	–	–
Cc1ccc(C(=O)CSc2nnc(-c3cccs3)n2C)o1	·	–	–	–	–	50µM
COc1cc(OC)cc(-c2c(-c3cccs3)c3cc(-c4ccc(N(C)C)nc4)ccc3n2C)c1	–	?	56µM	–	–	–[0.501 µM]
O=C(c1ccco1)N1CCN(Cc2ccc(F)cc2)CC1	–	20µM	79µM	?	–	11µM
CCc1ccccc1NC(=O)CN(C)C(=O)CSc1nnc(Nc2cccc(C)c2C)s1	–	–	–	–	–	15.8µM
CCC1(C)CN=C(c2ccccc2)NC1 (stereo not given)	·	35µM	·	–	–	·
O=S(=O)(N/N=C/c1ccccc1F)c1ccccc1	·	?	–	–	–	?
CN1C[C@@H]2[C@@H]3C(=O)N(Cc4ccccc4)C(=O)[C@@H]3[C@](C)(C1=O)N2C(=O)c1ccccc1	·	–	·	–	–	·
COc1ccccc1C(C)NCC(=O)NC(=O)NCc1ccco1 (stereo not given)	–	?	50.1µM	–	–	–
COc1ccccc1-c1ccc2ncnc(Nc3ccccc3)c2c1	·	·	·	·	·	–[0.501 µM]
OC(COc1ccc(Br)cc1)Cn1ccnc1 (stereo not given)	·	–	–	–	–	79µM
COC(=O)c1sccc1NC(=S)Nc1cc(C)ccc1OC	·	?	·	–	–	50µM
O=C(O)c1c2c(nc3ccc(S(=O)(=O)N4CCC(C(=O)NC5CCCC5)CC4)cc13)CCCCC2	–	–	–	–	–	?
